Test results from PubChem BioAssay AID1159580 (chemical genetic matrix, 2015).
The campaign covered roughly 5,500 compounds. About 2,000 (36%) were called active. Inconclusive results (about 18%) are left out. Cut-off read from the data, not from the text of the source: active = normalized growth mostly below about 0.91 (no sharp cut-off); inconclusive = no clear call, values can overlap the other calls; inactive = mostly above about 0.92. This is one part of the list.

Test: chemical genetic growth profiling, strain panel (AID 1159580);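 note: tested at 20 µM; growth read once vehicle control cultures reached saturation at 30 °C; 1 = growth at the plate median or of vehicle wells; lower values mean less growth of the strain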
Details: S. cerevisiae deletion strains, growth OD

Measured: normalized growth

O=C(OCc1ccc(Oc2ccc(Cl)cc2Cl)c([N+](=O)[O-])c1)c1ccc([N+](=O)[O-])o1
inactive: locus YAR019C, strain CDC15, stronger effect = lower value 0.98 | locus YBL105C, strain PKC1, stronger effect = lower value 0.975 | locus YBR135W, strain CKS1, stronger effect = lower value 0.981 | locus YBR136W, strain MEC1, stronger effect = lower value 0.961 | locus YBR160W, strain CDC28, stronger effect = lower value 0.97 | locus YDL017W, strain CDC7, stronger effect = lower value 0.979 | locus YDL028C, strain MPS1, stronger effect = lower value 0.958 | locus YDL101C, strain DUN1, stronger effect = lower value 0.98 | locus YDL108W, strain KIN28, stronger effect = lower value 0.969 | locus YDL132W, strain cdc53, stronger effect = lower value 0.974 | locus YDL214C, strain PRR2, stronger effect = lower value 1.01 | locus YDR052C, strain DBF4, stronger effect = lower value 0.99 | locus YDR054C, strain cdc34, stronger effect = lower value 0.968 | locus YDR226W, strain ADK1, stronger effect = lower value 0.97 | locus YDR477W, strain SNF1, stronger effect = lower value 0.971 | locus YER123W, strain YCK3, stronger effect = lower value 0.987 | locus YER133W, strain GLC7, stronger effect = lower value 0.995 | locus YFL009W, strain cdc4, stronger effect = lower value 0.956 | locus YFL029C, strain CAK1, stronger effect = lower value 0.978 | locus YFR003C, strain YPI1, stronger effect = lower value 0.985 | locus YFR019W, strain FAB1, stronger effect = lower value 0.99 | locus YFR028C, strain CDC14, stronger effect = lower value 0.969 | locus YGR040W, strain KSS1, stronger effect = lower value 0.977 | locus YGR052W, strain FMP48, stronger effect = lower value 1.07 | locus YGR092W, strain DBF2, stronger effect = lower value 0.957 | locus YHR030C, strain SLT2, stronger effect = lower value 0.916 | locus YHR079C, strain IRE1, stronger effect = lower value 0.997 | locus YHR082C, strain KSP1, stronger effect = lower value 1.04 | locus YHR205W, strain SCH9, stronger effect = lower value 0.93 | locus YIL147C, strain SLN1, stronger effect = lower value 0.977 | locus YJL095W, strain BCK1, stronger effect = lower value 0.993 | locus YJL128C, strain PBS2, stronger effect = lower value 0.896 | locus YJL157C, strain FAR1, stronger effect = lower value 0.987 | locus YJR016C, strain ILV3, stronger effect = lower value 0.982 | locus YJR066W, strain TOR1 (second series), stronger effect = lower value 0.971 | locus YJR066W, strain TOR1, stronger effect = lower value 0.972 | locus YKL048C, strain ELM1, stronger effect = lower value 0.991 | locus YKL067W, strain YNK1, stronger effect = lower value 1 | locus YKL101W, strain HSL1, stronger effect = lower value 0.983 | locus YKL193C, strain SDS22, stronger effect = lower value 0.986 | locus YKL203C, strain TOR2, stronger effect = lower value 1.07 | locus YLR113W, strain HOG1, stronger effect = lower value 0.999 | locus YLR133W, strain CKI1, stronger effect = lower value 0.985 | locus YLR403W, strain SFP1, stronger effect = lower value 0.962 | locus YML070W, strain DAK1, stronger effect = lower value 1 | locus YMR001C, strain CDC5, stronger effect = lower value 0.97 | locus YMR205C, strain PFK2 (second series), stronger effect = lower value 1.01 | locus YMR277W, strain FCP1, stronger effect = lower value 0.966 | locus YNL006W, strain LST8, stronger effect = lower value 0.986 | locus YNL020C, strain ARK1, stronger effect = lower value 0.996 | locus YNL161W, strain CBK1, stronger effect = lower value 0.987 | locus YNL183C, strain NPR1, stronger effect = lower value 1.07 | locus YNL207W, strain RIO2, stronger effect = lower value 0.982 | locus YNL222W, strain SSU72, stronger effect = lower value 0.976 | locus YNL307C, strain MCK1 (second series), stronger effect = lower value 0.987 | locus YOL078W, strain AVO1, stronger effect = lower value 0.985 | locus YOL136C, strain PFK27, stronger effect = lower value 1 | locus YOR061W, strain CKA2, stronger effect = lower value 0.975 | locus YOR119C, strain RIO1, stronger effect = lower value 1.03 | locus YOR231W, strain MKK1, stronger effect = lower value 0.957 | locus YOR329C, strain SCD5, stronger effect = lower value 0.982 | locus YPL031C, strain PHO85, stronger effect = lower value 0.974 | locus YPL153C, strain RAD53, stronger effect = lower value 0.976 | locus YPL204W, strain HRR25, stronger effect = lower value 0.983 | locus YPL209C, strain IPL1, stronger effect = lower value 0.983 | locus YPL256C, strain CLN2, stronger effect = lower value 0.993 | locus YPR025C, strain CCL1, stronger effect = lower value 0.979 | locus YPR106W, strain ISR1, stronger effect = lower value 0.972 | locus YPR111W, strain DBF20, stronger effect = lower value 0.958 | strain NNK1, stronger effect = lower value 0.983 | strain TSCII, stronger effect = lower value 0.968
